90 compounds from PubChem BioAssay AID652039 (The Scripps Research Institute Molecular Screening Center, 2013) can be followed below.

In all, about 370,000 compounds went through this assay and about 3,300 (0.89%) were called active. For the sample, actives were picked, then their nearest neighbours and some compounds at random. Unmarked numbers belong to inactive results.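 How the source made its calls: active means activation above the mean of all tested compounds plus 3 SD, computed per campaign excluding outliers beyond control limits (cut at about 13% in these data); inactive means the rest.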

Chain of Kallikrein-7 (Homo sapiens) (P49862 whole entry, looked up): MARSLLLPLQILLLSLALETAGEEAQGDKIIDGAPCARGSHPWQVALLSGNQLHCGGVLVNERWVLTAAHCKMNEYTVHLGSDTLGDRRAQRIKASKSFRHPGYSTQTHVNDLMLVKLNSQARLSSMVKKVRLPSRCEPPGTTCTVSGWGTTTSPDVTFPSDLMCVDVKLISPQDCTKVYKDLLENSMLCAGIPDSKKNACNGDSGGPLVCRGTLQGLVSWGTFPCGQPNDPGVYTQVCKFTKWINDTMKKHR

The assay has as its target Kallikrein-7 (Homo sapiens) (UniProt P49862). The experiment in a line: proKLK7 zymogen activators, primary screen, biochemical, fluorescence intensity (AID 652039). As to conditions: purified proKLK7, EDANS-DABCYL substrate fluorescence; at 7 µM; stronger effect = higher value; 100% is mature enzyme control, 0% vehicle.
Consider `Cn1cccc1C(=O)NC(=O)COC(=O)Cc1coc2ccc3ccccc3c12`, for which the activation was -3.37%.
In the case of `COc1ccc(C(=O)/C=C/c2ccc(-c3ccccc3)cc2)cc1CSCC(=O)O`, the activation is -2.22%.
Next, `CCOC(=O)c1c(NC(=O)NC(C)(C)C)sc2c1CCN(C)C2`: 0.12%.
Next, `COC(=O)C1=C(C)OC(N)=C(C#N)C1c1cc(OC)ccc1OC` (stereo not given): 30.7% (active).
`COc1cccc(N(C)C(=O)[C@@H](C)[C@@H](O)c2ccc3ccccc3c2)c1`: the activation was -0.02%.
In the case of `O=C1NC(c2ccncc2)Nc2sc3c(c21)CCCC3` (stereo not given), the activation was 1.14%.
Regarding `C/C(=N\NC(=O)CNc1cccc2ccccc12)c1ccc(Br)s1`, the activation was 2.95%.
For the compound `COc1ccc(-c2cc(C(F)(F)F)nc(SCCC(=O)NCc3ccco3)n2)cc1`, the activation is -0.49%.
As for `O=C(Oc1c(-c2ccco2)oc2ccccc2c1=O)c1cccnc1`, the activation was 18.9% (active).
On to `CCCCCCN1CCS(=O)(=O)N(Cc2ccc(C(F)(F)F)cc2)C(C(=O)OC)C1` (stereo not given), for which the activation was 0.5%.
On to `N#Cc1cnn2cc(CCN3CCOCC3)c(-c3ccc(F)cc3)nc12`, for which the activation was 11.7%.
Turning to `Cc1cc(NS(=O)(=O)c2ccc(NC(=O)CSc3nnc(SCc4ccc(F)cc4)s3)cc2)nc(C)n1`, the activation is -0.24%.
For `CCCN(CC(=O)NC(=O)NC1CCCCC1)CC(=O)Nc1cc(Cl)ccc1Cl`, the activation is 24.4% (active).
As for `COC(=O)C1CN(Cc2ccc(F)cc2)CCS(=O)(=O)N1Cc1ccc(Cl)cc1` (stereo not given), the activation was -0.13%.
To `CCOC(=O)CSc1nc2c(c(=O)n(Cc3ccccc3Cl)c(=O)n2C)n1C` belongs -0.44%; to `COc1cc(Cn2c3ccc(NC(=O)CC(C)c4ccccc4)cc3c(=O)n2C)ccc1F` (stereo not given), 2.56%.
Next, `COc1ccc(-c2cc3n(n2)CCc2nc4ccccc4n2-3)cc1`: 0.02%; `CCCc1cc(=O)oc2c(C)c(OCC(=O)N3CCC(C(=O)O)CC3)ccc12`: 0.06%.
Turning to `O=C(CSc1nnc(-c2ccccc2)n1Cc1ccco1)Nc1ccccc1-c1ccccc1`, the activation is 0.13%.
As for `CCC(=O)OCCCN1C(=O)CCC12CCC(c1ccccc1)CC2` (stereo not given), the activation was -0.27%.
With `COC(=O)C1CN(CC(C)C)CCS(=O)(=O)N1Cc1ccc(C)cc1` (stereo not given), the activation was -0.1%.
Take `CC(CN1CCOCC1)OC(=O)c1ccc(C(C)(C)C)cc1` (stereo not given): the activation was 0.72%.
Next, `Cc1ccc(CSc2nnc(SCC(=O)NN=Cc3cc(Br)ccc3F)s2)cc1`: -0.39%.
For `O=C(NCCC1=CCCCC1)C1CCN(S(=O)(=O)c2ccc(Cl)s2)CC1`, the activation was 0.13%.
Regarding `COc1ccc(S(=O)(=O)N2CCN(C(=O)N(C)C)C2C)cc1` (stereo not given), the activation is 0.63%.
For `CC(=O)c1ccc(NC(=O)CSc2nc3ccccc3c(=O)n2CCCN2CCOCC2)cc1`, the activation was 0.28%.
`CCOC(=O)C(=O)N(Cc1ccccc1)c1ccccc1C(=O)Nc1cc(OC)ccc1OC`: the activation was 0.42%.
Next, `Cc1cccc(N(C)C(=O)c2cc3c(=O)[nH]c4ccc(C)cc4c3s2)c1`: -0.34%; `Cc1nc2ccc(C(=O)N3CCN(C(=O)C(C)(C)C)CC3)cc2n1C1CCCC1`: -0.33%; `CC(=O)N1CCN(C(=O)c2cc(-c3ccc(C)o3)nc3ccccc23)CC1`: 35.2% (active).
As for `COc1ccc(CSc2nnc(SCC(=O)Nc3ccccc3C(F)(F)F)s2)cc1`, the activation was 0.45%.
Consider `Cc1cc(C(=O)OCC(=O)NCc2ccco2)c(C)n1-c1ccccc1`, for which the activation was 0.45%.
Consider `COc1ccc(-n2c(COc3ccc(C)cc3)nnc2SCC(=O)Nc2ccc(Oc3ccccc3)cc2)cc1`, for which the activation was -0.88%.
As for `CCCSc1ncccc1C(=O)O`, the activation was 0.67%.
Regarding `CCN(CC(=O)Nc1c(F)cccc1F)C(=O)c1cnc(C)cn1`, the activation is -0.38%.
As for `Cc1cccn2c(=O)c3cc(C#N)c(=NC(=O)c4cccnc4)n(CC4CCCO4)c3nc12` (stereo not given), the activation is 17.3% (active).
`C[C@H](C(=O)N(C)c1ccccc1)[C@@H](O)c1ccc2ccccc2c1`: the activation is -0.85%.
To `Cc1nn(Cc2ccccc2)c(C)c1C(=O)NCCCN1CCCC1=O` belongs -0.1%; to `CN1C(C(=O)NCc2ccco2)CC2Cn3c(nc4ccccc43)C21` (stereo not given), 0.06%.
Take `COC(=O)[C@@]12CCCCC=C1N(CCc1ccc(Cl)cc1)C(=O)[C@H]2CC(=O)NCc1ccc(OC)c(OC)c1`: the activation was -0.01%.
To `COc1cccc2cc(S(=O)(=O)c3ccc(C)cc3)/c(=N/NS(=O)(=O)c3ccc(C)cc3)oc12` belongs 0.14%; to `Cc1cc(C)cc(NC(=O)N2CCC(N(C)CCC(C)C)CC2)c1`, -0.07%; to `CCCc1cc(=O)oc2c(C)c(O)c(CN3CCCCC3)cc12`, 58.8% (active).
Next, `CCOC(=O)c1cc(-c2ccc(Cl)s2)nc2c1c(C)nn2C`: -3.83%.
Take `CCc1cc(=O)oc2c(C)c(OCC(=O)NCCN3CCOCC3)ccc12`: the activation was 1.04%.
`COC(=O)c1cccc(Cn2ccc3ccc(-c4ccc5ccn(C(=O)c6ccccc6C)c5c4)cc32)c1`: the activation is -10.5%.
Take `COC(=O)c1ccccc1-n1cc(COC(=O)NCCc2ccccc2)nn1`: the activation is -0.71%.
On to `O=C(c1cccc(C(F)(F)F)c1)N1CC[C@H]2[C@H](CCCN2Cc2cc(F)cc(F)c2)C1`, for which the activation is 0.19%.
For `COc1cccc(OCc2cc(/C=N/NC(=O)c3nc(Cl)c(Cl)c(N)c3Cl)ccc2OC)c1`, the activation is 48.2% (active).
As to `CC(=O)OCCN1CCCC12CCC(c1ccccc1)CC2` (stereo not given), the activation is -0.5%.
With `CCOc1cc(C2C(C(=O)OC)=CN(C3CCCC3)C=C2C(=O)OC)cc(Br)c1O`, the activation was -0.82%.
Next, `Cc1cc(-c2nnc(SCC(=O)Nc3ccc(S(N)(=O)=O)cc3)n2N)n[nH]1`: -0.95%; `Nc1nc2cc(Cl)ccc2n1N`: 0.42%.
Turning to `CN1[C@H](Cc2ccccc2)COc2cccc(N3CCSCC3)c2S1(=O)=O`, the activation is 0.48%.
To `CCN1CCc2c(C#N)c(NCc3ccccc3)nc(NCCO)c2C1` belongs 14.3% (active); to `O=C(Nc1nc2ccc(Cl)cc2s1)c1cc(-c2ccc(Cl)cc2)nc2ccccc12`, 0.7%; to `COc1ccc2c(C(C)c3ccc(N)cc3)cn(C)c2c1` (stereo not given), -0.2%.
Turning to `O=C(CCCCCN1C(=O)C2C3C=CC(C3)C2C1=O)Nc1ccccc1` (stereo not given), the activation was -1.05%.
On to `COC(=O)c1cc(N2CCNCC2)nc2ccccc12`, for which the activation was 78.9% (active).
As for `COC(=O)[C@]12C[C@H](CC(=O)N3CCN(C(=O)C4CC4)CC3)C(=O)N(CCC3=CCCCC3)C1=C[C@H](C(C)C)O[C@@H]2C1CC1`, the activation was 0.25%.
To `CCc1nc(Nc2ccc(NC(C)=O)cc2)c2oc3ccccc3c2n1` belongs 172% (active); to `CCCCCC(=O)Nc1ccc(S(=O)(=O)Nc2ccc(Cl)nn2)cc1`, -0.08%.
For the compound `O=C(CSc1nc2sc3c(c2c(=O)n1-c1ccccc1)CCCC3)NN=Cc1ccc(OCc2ccccc2)cc1`, the activation is -0.01%.
Regarding `O=C(Nc1cccc(Cl)c1)OC1CC2CC1[C@H]1CCCCN1[C@H]2Cc1ccccc1` (stereo not given in full), the activation was -0.47%.
Turning to `COCc1cc(=O)[nH]c2cc(NC(=O)C(F)(F)F)c(C)cc12`, the activation was 466% (active).
To `O=C(CSc1nnc(-c2cccc(Cl)c2)n1Cc1ccco1)Nc1ccc(OCc2ccccc2)cc1` belongs 0.41%; to `Nc1nonc1-n1nnc(C(=O)N/N=C/c2cc(Br)ccc2O)c1CSC1=NCCS1`, -0.67%; to `Cc1cccn2c(=O)c3cc(C(=O)NCCN4CCOCC4)c(=N)n(Cc4cccnc4)c3nc12`, 32.9% (active).
Turning to `CCc1c(C)nc2c(OC)cccc2c1Cl`, the activation was 0.96%.
Consider `Cc1cc(=O)oc2c3c(cc(OCC(=O)NCCC(=O)N[C@@H](C)C(=O)O)c12)OC(C)(C)CC3`, for which the activation was 47.4% (active).
Regarding `COCC(=O)N[C@@H]1C[C@@H]2O[C@@H](CO)CC[C@@H]2O[C@@H]1CCc1ccc(-c2ccccc2)cc1`, the activation was -0.04%.
`Cc1ccc(NC(=O)Nc2cc(C)nn2-c2ccccc2)cc1`: the activation was 0.53%.
As to `Cc1cc([N+](=O)[O-])nn1Cc1ccc(F)cc1`, the activation is 0.68%.
For the compound `Cc1nn(-c2ccccc2)c(C)c1NC(=O)COC(=O)c1cc(Cl)ccc1O`, the activation is 24.7% (active).
Next, `COc1ccc(CSc2nnc(-c3cccc(C)c3)n2C)cc1`: -0.66%; `CC(c1ccc(N)cc1)c1cn(C)c2ccccc12` (stereo not given): 0.46%; `O=C(NCc1cccs1)C1CCCN(S(=O)(=O)c2ccc([N+](=O)[O-])cc2)C1` (stereo not given): -0.47%.
For the compound `O=C(Nc1nncs1)c1ccccc1NS(=O)(=O)c1cccs1`, the activation is 16.3% (active).
With `CCC(=O)Nc1ccc2c(c1)C(=O)N(C)[C@H]1CC[C@H](CC(=O)NCCOC)O[C@@H]1CO2`, the activation was -0.03%.
`Cc1cccc(NC(=O)c2ccc3c(=O)n(CC4CCCO4)c(=S)[nH]c3c2)c1` (stereo not given): the activation was -0.97%.
Regarding `CCOc1ccc(-n2c(SCC(=O)Nc3cc(C)c(NC(=O)c4ccccc4)cc3OC)nnc2-c2cccc(Cl)c2)cc1`, the activation was 4.85%.
Next, `N#CC1=C(N)Oc2c(sc3ccccc23)C1c1ccco1` (stereo not given): 15% (active); `O=C(NCc1ccco1)c1cnn2c(C(F)(F)F)cc(-c3ccco3)nc12`: 0.06%.
With `COCC(=O)Nc1nnc(COc2ccccc2)s1`, the activation was 20.2% (active).
With `CCNC(=S)Nc1ccc2c(c1)c(=O)n(C)n2Cc1ccc(Cl)cc1`, the activation is 21.2% (active).
For `COc1ccc(C(=O)COC(=O)c2ccc3ccccc3n2)cc1`, the activation was 0.19%.
For the compound `CC(C)(C)OC(=O)c1c(N)n(CCCN2CCCC2=O)c2nc3ccccc3nc12`, the activation was 62.5% (active).
Turning to `O=S1(=O)c2ccc(N3CCN(Cc4ccccc4F)CC3)cc2Oc2ccccc2CN1Cc1cn(Cc2ccc(Cl)cc2)nn1`, the activation is -0.98%.
Turning to `CCCCc1nc(NCc2ccccc2)c(C#N)c2c1CCCC2`, the activation was -0.04%.
Regarding `C=C(C)C#CC(Cc1ccccc1)NCC1CC1` (stereo not given), the activation is 0.49%.
